Among the data in PubChem BioAssay AID1345085 (National Center for Advancing Translational Sciences (NCATS), 2018) are Potency values, retold here.

Records with an inconclusive call do not appear. The source made the active and inactive calls. Calls come from the whole dose curve; as a rule, active = well fitted cell-killing curve with a large enough effect; inconclusive = small, poorly fitted or top-dose-only effect, or effect the other way; inactive = no such curve, though single readings can be large or run the other way.
Potency is the fitted concentration of half-maximal effect.

For this test, the system named is PA-1. Briefly: Confirmatory qHTS for gynecologic anti-cancer compounds from libraries of approved drugs and bioactive compounds. Note: nearly all actives have a fitted effect of over 55% in size. The settings on record: gynecologic cancer cell panel viability, ATPlite luminescence, 48 h; series mostly up to 57.6 µM. In a few lines: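 1,000 cells/well; 16 h pre-incubation 37 C, 5% CO2; pin-transferred cpd in DMSO, 11 conc (1:3), 57.5 uM–0.977 nM; 48 h; ATPlite, 15 min RT; luminescence → IC50.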
As for `CN(C)c1ccc(-c2nc3ncc(Cl)c(N4CCN(CC(=O)Nc5nccs5)CC4)c3[nH]2)cc1`, the Potency is 3.35 µM (active).
On to `CC(Oc1cc(-n2cnc3ccc(CN4CCN(C)CC4)cc32)sc1C(N)=O)c1ccccc1C(F)(F)F` (centres undefined), for which the Potency is 2.43 µM (active).
The value for `CN1CCN(Cc2ccc(NC(=O)Nc3ccc(Oc4cc(NC(=O)C5CC5)ncn4)cc3)cc2C(F)(F)F)CC1` was 0.193 µM (active).
Turning to `CNC(=O)c1nn(C)c2c1C(C)(C)Cc1cnc(Nc3ccc(N4CCN(C)CC4)cc3)nc1-2`, the Potency was 0.769 µM (active).
As to `COc1cc2nccc(Oc3ccc(NC(=O)C4(C(=O)Nc5ccc(F)cc5)CC4)cc3)c2cc1OC`, the Potency is 10.9 µM (active).
With `Cc1nc2ccc(CN(C)c3ccc(C(=O)NC(CCC(=O)O)C(=O)O)s3)cc2c(=O)[nH]1` (centres undefined), the Potency was 0.137 µM (active).
Turning to `Cc1cc(CN2CCN(c3c(Br)cnc4nc(-c5ccc(N6CCN(C)CC6)cc5)[nH]c34)CC2)no1`, the Potency was 17.2 µM (active).
Consider `CC(=O)NCC(=O)N1C2CCC1c1cc(Nc3ncc(C(F)(F)F)c(NC4CCC4)n3)ccc12` (centres undefined), for which the Potency was 0.685 µM (active).
As to `CCCC(Nc1nc(-c2ccc(NC(=O)NCC)c(OC)c2)ncc1C)c1cccnc1` (centres undefined), the Potency is 0.137 µM (active).
Regarding `COc1cc(F)c(F)c(Nc2ccc(I)cc2F)c1NS(=O)(=O)C1(CC(O)CO)CC1` (centres undefined), the Potency entry is “inactive”.
For `CC(=O)c1cnc2ccc(-c3cc(Cl)c(O)c(Cl)c3)nc2c1NC1CCC(CN(C)C)CC1` (centres undefined), the Potency is 0.222 µM (active).
As for `COc1cc2c(Oc3ccc(-c4cnc(Nc5ccc(F)cc5)n(C)c4=O)cc3F)ccnc2cc1OCCCN1CCOCC1`, the figure is 21.7 µM (active).
`Nc1nc(=S)c2[nH]cnc2[nH]1`: the Potency was 6.85 µM (active).
As for `CCCC(=O)O[C@]1(C(=O)CCl)[C@@H](C)C[C@H]2[C@@H]3CCC4=CC(=O)C=C[C@]4(C)[C@@]3(F)C(=O)C[C@@]21C`, the Potency is 19.3 µM (active).
As to `Cc1cc(Nc2cc(N3CCN(C)CC3)nc(/C=C/c3ccccc3)n2)n[nH]1`, the Potency was 3.85 µM (active).
Regarding `CC(C)(C)C(=O)OCOP(=O)(COCCn1cnc2c(N)ncnc21)OCOC(=O)C(C)(C)C`, the Potency was 6.85 µM (active).
As for `CC(C)CC(=O)Nc1n[nH]c2c1CN(C(=O)C1CCN(C)CC1)C2(C)C`, the figure is 0.172 µM (active); as for `CCN(CC)CCCC(C)Nc1ccnc2cc(Cl)ccc12` (centres undefined), “inactive”.
Regarding `CNC(=O)c1ccccc1Nc1nc(Nc2ccc(N3CCOCC3)cc2OC)ncc1Cl`, the Potency is 1.72 µM (active).
On to `COc1cccc2cc(-c3nc(C4CCC(C(=O)O)CC4)n4ncnc(N)c34)[nH]c12` (centres undefined), for which the Potency is 9.68 µM (active).
Consider `Nc1cccc(-c2cc3c(Oc4cccc(O)c4)ncnc3[nH]2)c1`, for which the Potency is 9.68 µM (active).
Take `Cc1nc(N)ncc1-c1nc(N2CCOCC2)c2sc(C(C)(C)O)cc2n1`: the Potency is 6.85 µM (active).
As for `C[C@]12CCC(=O)C=C1[C@@H]1C[C@@H]1[C@H]1[C@@H]3[C@@H]4C[C@@H]4[C@@]4(CCC(=O)O4)[C@@]3(C)CC[C@@H]12`, the entry is “inactive”; as for `CNc1nccc(-c2cccnc2Oc2cc(C(=O)Nc3cccc(C(F)(F)F)c3)ccc2C)n1`, 17.2 µM (active); as for `C[C@@H](Oc1cc(-c2cnn(C3CCNCC3)c2)cnc1N)c1c(Cl)ccc(F)c1Cl`, 6.85 µM (active).
As for `CC[C@]1(O)C[C@H]2CN(CCc3c([nH]c4ccccc34)[C@@](C(=O)OC)(c3cc4c(cc3OC)N(C=O)[C@H]3[C@@](O)(C(=O)OC)[C@H](OC(C)=O)[C@]5(CC)C=CCN6CC[C@]43[C@@H]65)C2)C1`, the figure is 0.172 µM (active); as for `COc1cc(N2CCC(N3CCN(C)CC3)CC2)ccc1Nc1ncnc(Nc2ccccc2S(=O)(=O)C(C)C)n1`, 9.68 µM (active).
`CN1CCCC(n2nc(Cc3ccc(Cl)cc3)c3ccccc3c2=O)CC1` (centres undefined): the Potency was 27.3 µM (active).
`Cc1cc(C2CCCCC2)n(O)c(=O)c1`: the Potency is 3.53 µM (active).
For the molecule `CC(C)Nc1cc(-c2c[nH]c(C(=O)N[C@H](CO)c3cccc(Cl)c3)c2)c(Cl)cn1`, the Potency is 6.11 µM (active).
For the molecule `CCN1CCN(Cc2ccc(Nc3ncc(F)c(-c4cc(F)c5nc(C)n(C(C)C)c5c4)n3)nc2)CC1`, the Potency is 2.43 µM (active).
In the case of `O=C(CCCCCCC(=O)Nc1ccccc1)NO`, the Potency was 1.37 µM (active).
As for `FC(F)(F)c1ccc(/C=C/c2nc(COc3ccc(CCCCn4ccnn4)cc3)co2)cc1`, the figure is 0.0193 µM (active).
The value for `Cc1nc(NC(=O)N2CCCC2C(N)=O)sc1-c1ccnc(C(C)(C)C(F)(F)F)c1` (centres undefined) was 27.3 µM (active).
